Data as given in PubChem BioAssay.
Calls of active or inactive are those of the source.

What was measured:
[1] = A549 cell viability effects, profiling panel, calcein-AM fluorescence, 48 h, basal (AID 1162); details: higher = more signal
[2] = adipocyte viability effects, profiling panel, cell-based, 3T3-L1 adipocytes, calcein-AM fluorescence, 48 h, basal (AID 1163); details: 3T3-L1 adipocytes viability, higher = more signal
[3] = HepG2 cell viability effects, profiling panel, calcein-AM fluorescence, 48 h, basal (AID 1164); details: higher = more signal
[4] = MM1S cell viability effects, profiling panel, calcein-AM fluorescence, 48 h, basal (AID 1165); details: higher = more signal;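 further: viability of MM1S multiple myeloma cells under basal unstimulated conditions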
[5] = basal RPMI8226 viability, no added stimulus, profiling panel, cell-based, calcein-AM fluorescence, 48 h, PK04 Diversity Set (AID 1166); details: RPMI8226 myeloma viability, higher = more signal;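 further: cells grown under basal conditions without added stimulus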
[6] = basal HepG2 mitochondrial membrane potential changes, profiling panel, cell-based, JC-1 fluorescence, 24 h, 100 nL compound (AID 1167); details: higher = more signal
[7] = basal 3T3-L1 adipocyte mitochondrial potential changes, profiling panel, cell-based, JC-1 fluorescence, 3T3-L1 adipocytes, 24 h, 100 nL compound (AID 1168); details: JC-1 mitochondrial fluorescence, higher = more signal, called active from +8 up or from −8 down
[8] = basal RPMI8226 mitochondrial membrane potential changes, profiling panel, cell-based, JC-1 fluorescence, 24 h, 100 nL compound (AID 1169); details: RPMI8226 myeloma, JC-1 mitochondrial potential fluorescence, higher = more signal
[9] = basal MM1S mitochondrial membrane potential changes, profiling panel, cell-based, JC-1 fluorescence, 24 h, 100 nL compound (AID 1170); details: higher = more signal
[10] = A549 lung cancer cell viability effects, profiling panel, resazurin fluorescence, 24 h, PK04 Diversity Set (AID 1171); details: higher = more signal, called active from +8 up or from −8 down
Further: test concentration not given here.

SMILES | z-score [1] | z-score [2] | z-score [3] | z-score [4] | z-score [5] | z-score [6] | z-score [7] | z-score [8] | z-score [9] | z-score [10]
COC(=O)c1ccc(C#CC(NP(=O)(c2ccccc2)c2ccccc2)c2ccccc2)cc1 (stereo not given) | -0.341 | -0.0724 | 0.428 | -3.15 | -3.5 | -0.798 | -0.174 (inactive) | -0.352 | -1.3 | -0.491 (inactive)
CCCC=C(CCC)[C@@H](NS(=O)(=O)c1ccc(-c2ccccc2)cc1)c1ccc(C(=O)OC)cc1 | -1.34 | 0.906 | -1.52 | -1.18 | -2.93 | -4.34 | 0.0846 (inactive) | 0.326 | -1.78 | 1.35 (inactive)
COc1ccc([Si](C)(C)[C@H]2[C@H](CC(=O)N3Cc4ccccc4C[C@H]3CO)O[C@@]3(C(=O)N(Cc4cccc(N5CCOC5=O)c4)c4ccccc43)[C@@H]2C)cc1 | 0.443 | 0.373 | -0.632 | -0.913 | -0.727 | 1.31 | 0.405 (inactive) | -1.1 | -0.223 | -0.399 (inactive)
CC(C)=C1C(=O)C(c2ccccc2)=C2CN3C(=O)N(CCc4ccccc4)C(=O)[C@]3(Cc3ccccc3)[C@H]21 | -0.778 | 0.66 | 0.0577 | 0.492 | -0.895 | -0.366 | -0.623 (inactive) | -0.0727 | -0.496 | -0.723 (inactive)
CO[C@H]1COC(=O)CC=C[C@H](C)COC(=O)[C@@H](OCc2ccccc2)C=C[C@@H]1C | -0.696 | -0.886 | 0.806 | 0.178 | -1.73 | 0.96 | 0.877 (inactive) | 0.103 | 0.398 | 0.0283 (inactive)
CCOC(=O)C1=C[C@@H](c2ccccc2)N(S(=O)(=O)c2ccc(C)cc2)[C@H]1c1ccc(F)cc1 | -1.39 | -0.498 | -2.67 | -2.06 | -1.34 | 2.45 | -1.16 (inactive) | -0.118 | -0.00719 | 1.04 (inactive)
C=C(CCCC)/C(=C/C[C@@H](OC(=O)c1ccncc1)c1ccc(CO)o1)c1cnc2ccccc2c1 | 1.18 | 0.282 | -0.284 | -2.48 | -1.18 | -0.526 | -0.586 (inactive) | -0.287 | 1 | -0.0271 (inactive)
CO[C@H]1COC(=O)[C@H](C)NC(=O)CC=C[C@@H](C)[C@H](NS(=O)(=O)c2ccc(C)cc2)COC(=O)CC=C[C@@H]1C | -0.199 | 1.76 | -0.261 | 0.436 | 0.769 | 0.645 | -0.236 (inactive) | -0.081 | 0.753 | 0.317 (inactive)
O=C(NCc1ccccc1)c1ccc(Br)cc1[N+](=O)[O-] | -0.787 | 0.0153 | 0.0565 | -0.0086 | 0.287 | -0.0457 | 0.346 (inactive) | -0.745 | 0.189 | 0.0828 (inactive)
COC(=O)c1c(CC[C@@H](CO)NC(=O)N[C@H](Cn2cc(-c3cncn3C)nn2)C(C)C)oc(C(C)=O)c1C(=O)OC | 0.128 | 1.93 | -0.102 | 0.191 | -0.344 | 0.57 | 1.43 (inactive) | -0.444 | -0.289 | -0.169 (inactive)
C[C@H]1COC(=O)[C@@H]2CCCN2C(=O)[C@@H](C)COC(=O)[C@@H]2CCCN2C1=O | 0.507 | 0.442 | -0.178 | 0.323 | -0.0243 | 0.799 | 0.085 (inactive) | -0.108 | 0.0551 | 1.5 (inactive)
Cc1ccc(S[C@]2(C(=O)O)CC(=O)N(Cc3ccccc3)[C@@H]2c2ccc(CO)cc2)cc1 | 0.633 | -0.671 | -0.18 | -0.476 | 0.607 | 0.536 | 0.923 (inactive) | 0.118 | -0.418 | 0.477 (inactive)
COCCOC(=O)N1C(=O)[C@@]2(c3cc(C#CC4=CCCCC4)ccc31)[C@H](c1ccc(O)cc1)N1[C@H](c3ccccc3)[C@H](c3ccccc3)OC(=O)[C@H]1[C@@H]2C(=O)N1CCCCCCC1 | 1.43 | 1.06 | 0.0785 | -0.278 | -0.641 | -0.926 | 1.37 (inactive) | -0.247 | 0.12 | 0.676 (inactive)
O=C(NCC(O)CO)[C@]1(Cc2ccccc2)N=C(c2ccc(OCCCO)cc2)O[C@@H]1c1ccccc1 (stereo not given in full) | -0.798 | 1.91 | -2.22 | -1.26 | -1.08 | -1.81 | 1.03 (inactive) | 0.159 | 0.245 | 0.519 (inactive)
COC(=O)[C@@]1(Cc2ccccc2N=[N+]=[N-])N=C(c2ccc(OCCCO)cc2)O[C@H]1c1ccccc1CN=[N+]=[N-] | -2.82 | 0.128 | -5.51 | -3.55 | -3.96 | -1.98 | 1.69 (inactive) | -0.822 | -2.91 | -3.26 (inactive)
Cc1ccc(S[C@]2(C(=O)O)CC(=O)N(Cc3cc(C(F)(F)F)cc(C(F)(F)F)c3)[C@@H]2c2ccc(CO)cc2I)cc1 | 0.673 | 0.429 | 0.324 | -3 | -2.22 | -0.338 | -0.459 (inactive) | -0.325 | -1.36 | 0.288 (inactive)
CCCNC(=O)[C@@H]1c2ccccc2C(=O)N(C2CCCCC2)[C@H]1c1ccc(CO)cc1 | 0.285 | -0.144 | 0.107 | -0.524 | 0.0117 | 2.29 | 0.00608 (inactive) | -0.192 | -0.401 | 1.58 (inactive)
CC(C)[Si](OCC[C@H]1O[C@]2(C(=O)N(Cc3ccccc3)c3ccccc32)[C@@H](C)[C@@H]1[Si](C)(C)O)(C(C)C)C(C)C | -0.287 | 1.13 | 0.35 | -0.64 | -1.31 | 0.444 | 0.578 (inactive) | -0.82 | -1.51 | -1.46 (inactive)
COCCOC(=O)N1C(=O)[C@@]2(c3cc(C#CCNC(N)=O)ccc31)[C@H](c1ccccc1OCCO)N1[C@H](c3ccccc3)[C@H](c3ccccc3)OC(=O)[C@H]1[C@@H]2C(=O)NC[C@H](O)c1ccccc1 | -0.991 | -0.574 | 0.0681 | -0.344 | 0.941 | -1.64 | 0.392 (inactive) | -0.305 | -0.803 | 0.868 (inactive)
Cc1ccc(S[C@]2(C(=O)NC(C)C)CC(=O)N(C3Cc4ccccc4C3)[C@@H]2c2ccc(CO)cc2)cc1 | 0.0188 | 2.29 | 0.0794 | 0.549 | -1.02 | 0.0355 | -0.636 (inactive) | 0.758 | 0.643 | -0.0208 (inactive)
CCOC(=O)C[C@H]1[C@H](OC(=O)c2cc3ccccc3oc2=O)[C@@H](NC(=O)c2ccc3ccccc3c2)c2cc(OCCCO)ccc2N1C(=O)c1ccc2ccccc2n1 | 0.418 | 1.48 | -0.0664 | 0.555 | 0.167 | 0.158 | -0.0237 (inactive) | -0.233 | 0.197 | -0.194 (inactive)
CO[C@H]1COC(=O)CC=C[C@H](C)[C@@H](OC)COC(=O)[C@H](Cc2ccccc2)NC(=O)CC=C[C@@H]1C | 0.0767 | 1.57 | 0.219 | 0.196 | 0.988 | 0.566 | 0.746 (inactive) | -0.0213 | 1.14 | 0.345 (inactive)
COc1ccc([Si](C)(C)[C@H]2[C@H](CCO)O[C@@]3(C(=O)N(Cc4ccccc4)c4ccc(N5C(=O)c6cccc7cccc5c67)cc43)[C@@H]2C)cc1 | 0.318 | 0.535 | -2.11 | -1.02 | -3.03 | 1.63 | 2.08 (inactive) | -0.815 | -0.923 | -1.46 (inactive)
CC(C)NC(=O)[C@@]1(Cc2ccccc2I)c2ccccc2C(=O)N(C2CCCCC2)[C@H]1c1ccc(CO)cc1 | 0.377 | 0.967 | -0.476 | -0.533 | -3.89 | 1.54 | -0.68 (inactive) | -0.941 | -1.36 | 0.778 (inactive)
CO[C@H]1O[C@H](CO)[C@@H](OC(=O)Nc2ccccc2)[C@H](OC(=O)Nc2ccc3c(c2)OCO3)[C@@H]1OC(=O)Nc1ccc2c(c1)OCO2 | 0.307 | 0.85 | 0.17 | -1.51 | -0.735 | -0.493 | 2.84 (inactive) | 0.105 | 0.327 | -0.429 (inactive)
Cc1ccc(N2C(=O)c3ccccc3[C@@H](C(=O)NCC(F)(F)F)[C@@H]2c2ccc(CO)cc2)nc1 | 0.312 | 0.603 | 0.471 | 0.0049 | 0.51 | 1.04 | 0.884 (inactive) | -0.223 | 0.0421 | 0.547 (inactive)
CCOC(=O)C1=CC[C@@H](c2ccc(-c3ccc(OCc4ccccc4)cc3)c(OC)c2)N(S(=O)(=O)c2ccc(C)cc2)[C@H]1c1ccccc1 | -0.603 | -0.416 | 0.418 | -1.23 | -0.119 | 4.16 | 0.51 (inactive) | -0.161 | -1.54 | 0.751 (inactive)
C=CCC(OC(C)=O)[C@@H]1[C@@H](N(Cc2ccc(-c3cccc(C(F)(F)F)c3)o2)C(=O)Cc2ccc(F)cc2)c2cc(OCCCO)ccc2N1C(=O)c1ccc(-c2ccccc2)cc1 (stereo not given in full) | 0.468 | 0.145 | 0.536 | 1.16 | -0.147 | 1.88 | -1.64 (inactive) | -0.582 | 0.286 | 0.303 (inactive)
